Experimental findings from PubChem BioAssay are described below.

Values without a mark were called inactive.

One assay can be described thus: basal S. cerevisiae growth modulation, no modifier, primary screen, OD600, strain BY4716, 24 h, basal condition (AID 1173). The note with it: OD600, 24 h, higher = more signal, called active from +8 up or from −8 down.
On to `COCC(=C=CC[C@@H](O)c1ccc(OCCO)cc1)C[C@@H](O)c1ccccn1`, for which the z-score was -0.58.

Turning to `COC(=O)[C@@]1(Cc2ccc(OC)cc2)[C@H]2c3cc(C(=O)N(C)C)n(Cc4ccc(C(F)(F)F)nc4)c3C[C@H]2CN1C(=O)c1ccccc1`, the z-score was 0.794.

Take `COCCCNC(=O)[C@@H]1c2ccccc2C(=O)N(Cc2ccccc2OC)[C@H]1c1ccc(CO)cc1`: the z-score was -0.993. `O=C1O[C@@H](c2ccccc2)[C@@H](c2ccccc2)N2[C@@H](c3ccc(OCCO)cc3)[C@]3(C(=O)Nc4ccc(C#CCCO)cc43)[C@@H](C(=O)NC[C@H](O)c3ccccc3)[C@H]12`: the z-score is 1.49. The same measure, in the same setting: with `O=C(O)[C@H]1C[C@H]2C(=O)N3CCC[C@H]3C(=O)N2[C@H]1c1ccc(O)cc1` the figure was -0.171. Consider `[N-]=[N+]=NCc1ccccc1C[C@@]1(C(=O)NCC(O)CO)N=C(c2ccc(OCCCO)cc2)O[C@@H]1c1ccccc1` (stereo partly drawn), for which the z-score is -2.07.

The nature of a further assay: MM1S myeloma cell viability, profiling panel, resazurin fluorescence, basal, 24 h, PK04 Diversity Set (AID 1174).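 Note: MM1S multiple myeloma cell line; test concentration not given here.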 The note with it: higher = more signal, called active from +8 up or from −8 down. Background: Resazurin is reduced to fluorescent resorufin, in cell work by metabolically active cells.
On to `C#CCN1[C@@H](Cc2ccc(O)cc2)C(=O)O[C@H](Cc2ccccc2)[C@@H]1/C=C/C1CC1`, for which the z-score was -1.08.

Take `CCCCCCCCCCC(O)C1C=CC2C(=O)NC(=O)C2N1Nc1ccc(Cl)cc1Cl` (stereo not drawn): the z-score was -1.76. For the compound `O=C(NCc1ccccc1)[C@@H]1c2ccccc2C(=O)N(C2Cc3ccccc3C2)[C@H]1c1ccc(CO)cc1`, the z-score was -0.139. Turning to `CN(C)CCCCCCNC(=O)[C@@H]1C[C@@H]2C(=O)N3CCC[C@H]3C(=O)N2[C@@H]1c1ccc(O)cc1`, the z-score is -0.235.

As to `N#Cc1ccc(C(O)C2C=CC3C(=O)N(c4ccccc4)C(=O)C3N2Nc2ccccc2F)cc1` (stereo not drawn), the z-score is 0.55.

For the compound `COc1ccc([Si](C)(C)[C@@H]2[C@@H](CC(=O)N3Cc4ccccc4C[C@H]3CO)O[C@]3(C(=O)N(Cc4cccc(N5CCC5=O)c4)c4ccccc43)[C@H]2C)cc1`, the z-score is -0.922.

As for `CS(=O)(=O)CCOC(=O)C1=CC(CCCO)=CC(C2CC2)N(Cc2cc3c(cc2Br)OCO3)C=C1C(=O)OCCS(C)(=O)=O` (stereo not drawn), the z-score is -0.134. For `NC(=O)N1C(=O)C2C(C1=O)C1C=C(CCCO)C2C(C2CC2)N1Cc1cc2c(cc1Br)OCO2` (stereo not drawn), the z-score was -0.264.

Take `O=C1OCCC=C[C@H]2OC34C=CCN(CCN5CCOCC5)C(=O)[C@H]3N(CCCCCO)C(=O)[C@@H]4C12` (stereo partly drawn): the z-score is 0.673. With `CC(CO)N1C(=O)[C@@H]2C3C(=O)OCCC/C=C\[C@H]3OC23C=CCN(CCN2CCOCC2)C(=O)[C@@H]13` (stereo partly drawn), the z-score is -0.72.

Consider `CCCCCCc1nc(-c2ccc(-c3ccc(Cl)c(Cl)c3)o2)c(C)c2c1[Si](C(C)C)(C(C)C)OC2`, for which the z-score is -2.84.

For `CCOc1cc(C(O)C2C=CC3C(=O)N(c4ccccc4)C(=O)C3N2Nc2ccc(C(C)C)cc2)ccc1O` (stereo not drawn), the z-score is -0.988. Still for that read-out and setting: the result for `CCOC(=O)C1=C[C@@H](C(C)C)N(S(=O)(=O)c2ccc(C)cc2)[C@H]1c1ccccc1F` reads -0.328. For the compound `COc1cc2c(cc1O)C(c1cccs1)N(Cc1cccc(OC(F)(F)F)c1)CC2` (stereo not drawn), the z-score was -1.11. As to `C=CCN1C(=O)[C@]2(Cc3ccccc3)N=C(c3ccc(OCCCO)cc3)O[C@@H]2c2ccccc21`, the z-score was -4.58. As to `COc1ccc([Si](C)(C)[C@@H]2[C@@H](CCn3cc(CCO)nn3)O[C@]3(C(=O)N(Cc4cccc(N5C(=O)c6cccc7cccc5c67)c4)c4ccccc43)[C@H]2C)cc1`, the z-score is -6.83. As to `C=CCN(Cc1ccccc1)C(=O)C(c1cccs1)N(C(=O)/C=C\C(=O)O)c1ccc(CCOCCO)cc1` (stereo not drawn), the z-score was 0.222. On the same count and under the same terms, with `COC(=O)c1c2oc(c1C(=O)OC)C(=O)NC1(CCCCC1)c1cn(nn1)C[C@H](Cc1ccccc1)NC(=O)N[C@H](CO)CC2` the figure was 0.911. For `CC(=O)NCCCC[C@@H]1NC(=O)[C@H]2C[C@@H](C(=O)NCCCCCNC(=O)CS)[C@@H](c3ccc(O)cc3)N2C1=O`, the z-score is 0.0985. On the same count and under the same terms, the result for `COCCCNC(=O)[C@@]1(CCS(=O)(=O)c2ccccc2)N=C(c2ccc(OCCCO)cc2)O[C@H]1c1ccccc1N=[N+]=[N-]` reads -0.368.

As to `COc1ccc(NN2C(C(O)c3ccc(N(C)C)cc3)C=CC3C(=O)N(C4CCCCC4)C(=O)C32)cc1` (stereo not drawn), the z-score was -0.0447. `[N-]=[N+]=NCc1ccccc1[C@@H]1OC(c2ccc(OCCCO)cc2)=N[C@]1(CCS(=O)(=O)c1ccccc1)C(=O)N1CCCCC1`: the z-score was -0.814.
